The source made the active and inactive calls. The call rests on the fitted dose curve; in most records, active means well fitted activation curve with a large enough effect in the repeat runs; inconclusive means weak or mixed curves; inactive means flat fitted curve, though single readings scatter.
molecular target: KiSS-1 receptor (Homo sapiens) (UniProt Q969F8); assay: Human kisspeptin (KISS1R) small molecule agonists, calcium flux assay in KISS1R-HEK293 cells (AID 1920064); details: KISS1R-HEK293, calcium flux fluorescence, agonist; series mostly up to 76.8 µM
Excerpt: National Center for Advancing Translational Sciences [NCATS]
Division of Preclinical Innovation [DPI]
U.S. Environmental Protection Agency [EPA]
National Institutes of Environmental Health Sciences [NIEHS]
National Toxicology Program [NTP]
U.S. Food and Drug Administration [FDA]
Kisspeptin and its receptor KISS1R play key roles in mammalian reproduction due to their involvement in the onset of puberty and control of the hypothalamic-pituitary-gonadal axis such as regulates GnRH release from the hypothalamus. The kisspeptin/KISS1R system also plays a direct role in peripheral organs (including the ovary, testis, uterus, and placenta) and is implicated in reproductive diseases such as miscarriage and polycystic ovary syndrome (PCOS). Abnormal KISS1R activity is associated with abnormal puberty, infertility, endometriosis, and hormone-dependent tumors. The KISS1 receptor (KISS1R, also called GPR54), a G-protein-coupled receptor (GPCR), acts (through phospholipase C) to increase intracellular inositol trisphosphate and then release intracellular calcium stores. Cell-based KISS1R-HEK293 assay is using HEK293 cells that have been genetically engineered to express the human KISS1R, which activity can be measured by calcium signaling. A compound/drug can activate (agonist) KISS1R that can be monitored by levels of intracellular calcium.
KISS1R-HEK293 cells developed by Codex Corp contain human KISS1R gene, which was stably integrated into HEK 293 cells. The compound activation can be detected by fluorescence intensity via calcium flux assay. This cell line has been used to screen the Tox21 10K compound library to identify agonists of KISS1R.
KISS1R-Hek293 cells were dispensed at 1500 cells/4uL/well in 1536-well black wall/clear bottom plates using a multidrop dispenser. After the assay plates were incubated at a 37 C/5% CO2 incubator for 18 hours, 4 microL of Calcium Dye Solution was added to each well. The plates were incubated at 37 C for 1 hour. And then 23 nL of compounds dissolved in DMSO, positive controls, or DMSO only was transferred to the assay plate by a pin tool station. The fluorescence intensity in the plates was measured using FDSS 7000EX kinetic plate reader with a filter set of Ex/Em=480/540 for 3 min at 1 sec intervals. Each test compound was measured at 15 concentrations and in triplicates.

KiSS-1 receptor (Homo sapiens), sequence (Q969F8 whole entry, looked up): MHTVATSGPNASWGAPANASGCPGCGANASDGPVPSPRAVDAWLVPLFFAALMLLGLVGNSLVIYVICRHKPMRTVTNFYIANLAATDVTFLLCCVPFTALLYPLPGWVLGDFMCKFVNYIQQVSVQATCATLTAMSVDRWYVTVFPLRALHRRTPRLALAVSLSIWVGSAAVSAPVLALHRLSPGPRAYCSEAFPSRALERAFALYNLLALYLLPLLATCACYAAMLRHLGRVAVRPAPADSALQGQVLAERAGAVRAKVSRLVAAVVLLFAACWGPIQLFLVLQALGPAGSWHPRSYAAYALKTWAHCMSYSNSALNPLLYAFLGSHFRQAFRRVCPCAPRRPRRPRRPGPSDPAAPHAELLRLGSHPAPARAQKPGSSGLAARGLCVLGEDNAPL

SMILES | outcome
O=C(O)C(Cc1cc(I)c(O)c(I)c1)c1ccccc1 (stereo not given) | inactive
NC(=O)c1ncn([C@@H]2O[C@H](CO)[C@@H](O)[C@H]2O)c1N | inactive
CCCCCCCC/C=C\CCCCCCCCCCCC(=O)O | inactive
CCCCN(C)C | inactive
CC(C)C(O)C(C)(C)CO (stereo not given) | inactive
CCN1CCCC1CNC(=O)c1cc(S(N)(=O)=O)ccc1OC (stereo not given) | inactive
C[C@@H]1C[C@H]2[C@@H]3CCC4=CC(=O)C=C[C@]4(C)[C@@]3(F)[C@@H](O)C[C@]2(C)[C@@]1(O)C(=O)CO | inactive
Cc1cc(C)c(NC(=O)CN(CC(=O)O)CC(=O)O)c(C)c1Br | inactive
O=C(CCCN1CCN(c2ccccn2)CC1)c1ccc(F)cc1 | inactive
FC(F)(F)c1ccc(Cl)cc1Cl | inactive
COC(=O)C(c1ccccc1Cl)N1CCc2sccc2C1 (stereo not given) | inactive
OC1(c2ccccc2)CCNCC1 | inactive
Cc1cscn1 | inactive
CCOC(=O)Cn1cccc1-c1nc(-c2ccc(OC)cc2)c(-c2ccc(OC)cc2)s1 | inactive
CCCOC(=O)c1ccc(O)cc1 | inactive
NC(=O)NS(=O)(=O)c1ccc(N)cc1 | inactive
CC(C(=O)O)c1ccc(-c2ccccc2)c(F)c1 (stereo not given) | inactive
N#Cc1ccc(CC(=O)c2cccc(C(F)(F)F)c2)cc1 | inactive
CCC1(C)C(=O)N(Cl)C(=O)N1Cl (stereo not given) | inactive
O=C1c2ccccc2C(=O)C1c1ccc(Br)cc1 | inactive

SMILES | outcome
NCCS | inactive
Nc1ccc(C(=O)NCC(=O)O)cc1 | inactive
O=c1c(O)c(-c2ccc(O)cc2O)oc2cc(O)cc(O)c12 | inactive
C[Si](NC1CCCCC1)(NC1CCCCC1)NC1CCCCC1 | inactive
O=C1OC(=O)C2CCCCC12 (stereo not given) | inactive
CC1(C)[C@H]2CC[C@]1(C)C(=O)C2 | inactive
CC(=O)c1ccc(C(C)=O)cc1 | inactive
CC[C@H](NC(=O)c1cc(F)ccc1NS(=O)(=O)c1cccc2cccnc12)c1ccccc1 | inactive
CCNC(=O)NCCCOc1cccc(CN2CCCCC2)c1 | inactive
NCCCC[C@H](N[C@@H](CCc1ccccc1)C(=O)O)C(=O)N1CCC[C@H]1C(=O)O | inactive
CC(C)C(=O)OCc1ccccc1 | inactive
CC(C)=CCC/C(C)=C/CC/C(C)=C/CCC(=O)OC/C=C(\C)CCC=C(C)C | inactive
C=C(C)C1CCC(C)CC1O (stereo not given) | inactive
Cc1c(N)cccc1Cl | inactive
Nc1ccccc1O | inactive
O=S1(=O)c2cccc3cccc(c23)N1CCCN1CCN(c2ccc(F)cc2)CC1 | inactive
CCCCCC(=O)OCC | inactive
Cc1cn([C@@H]2O[C@H](CO)[C@@H](O)[C@@H]2F)c(=O)[nH]c1=O | inactive
C#CC(O)CCCCC (stereo not given) | inactive
CC(C)(C)NCC(O)COc1cccc2c1C[C@H](O)[C@H](O)C2 (stereo not given in full) | inactive

Source: PubChem BioAssay (Tox21)
